Some test systems named below: SR leukemia; RPMI-8226 leukemia; OVCAR-8 ovarian; OVCAR-5 ovarian; OVCAR-4 ovarian; SK-OV-3 ovarian; IGROV1 ovarian; OVCAR-3 ovarian; HS 578T breast; NCI/ADR-RES ovarian.
What all share (experiment): NCI-60 one-dose screen, 48 h (100 = growth as untreated, 0 = no growth, -100 = all killed)
Holding throughout (details): 10 µM unless noted

Molecules are shown by their SMILES. This is part of a sample that, as a whole, favours compounds with a hit. Of some 83,000 tested, about 20% had one in any assay.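 For each line, cells grew in 96-well plates with the test compound present at a single concentration for 48 hours.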 Active and inactive are the calls of the source. The calls were made as follows: active = growth percent below 10; inactive = the rest.

On to `COc1cc(/C=C/C(=O)c2ccc(F)cc2)ccc1OCCCCOc1ccc(/C=C/C(=O)c2c(C)nc3ccccc3c2C)cc1OC`, for which the growth in the experiment on SR leukemia is 79.2% (inactive); with RPMI-8226 leukemia, 79.3% (inactive); in the experiment on OVCAR-8 ovarian, 78.3% (inactive); in the experiment on OVCAR-5 ovarian it was 108% (inactive); in the experiment on OVCAR-4 ovarian it was 76.5% (inactive); in the experiment with SK-OV-3 ovarian, 107% (inactive). Further, the growth in the experiment with IGROV1 ovarian was 101% (inactive); with OVCAR-3 ovarian, 92% (inactive); in the experiment with HS 578T breast, 117% (inactive); in the experiment with NCI/ADR-RES ovarian it was 91.4% (inactive).
For the molecule `N#Cc1c(-c2ccccc2)cc(-c2ccc(Nc3nc(Nc4ccc(Cl)cc4)nc(Nc4ccc(Cl)cc4)n3)cc2)nc1N`, the growth in the experiment with SR leukemia was -30.8% (active); with RPMI-8226 leukemia, -45.4% (active); with OVCAR-8 ovarian, 32.6% (inactive); in the experiment on OVCAR-5 ovarian it was 63.2% (inactive); with OVCAR-4 ovarian, -15.2% (active); in the experiment on SK-OV-3 ovarian it was 110% (inactive). Besides, the growth is -8.08% (active) with IGROV1 ovarian, -54% (active) with OVCAR-3 ovarian, 14.4% (inactive) in the experiment with HS 578T breast and 53.2% (inactive) with NCI/ADR-RES ovarian.
In the case of `COc1ccccc1NC(=O)N=Nc1c(O)[nH]c2ccccc12`, the growth in the experiment on SR leukemia was 83.9% (inactive); in the experiment on RPMI-8226 leukemia it was 84.8% (inactive); in the experiment with OVCAR-8 ovarian it was 92.9% (inactive); in the experiment on OVCAR-5 ovarian, 86.7% (inactive); in the experiment with OVCAR-4 ovarian, 105% (inactive); in the experiment with SK-OV-3 ovarian, 97.8% (inactive). Moreover, the growth with IGROV1 ovarian is 82% (inactive); in the experiment on OVCAR-3 ovarian it was 107% (inactive); with HS 578T breast, 87.8% (inactive); in the experiment with NCI/ADR-RES ovarian it was 94.1% (inactive).
For the molecule `O=C(CSc1nc2ccc([N+](=O)[O-])cc2[nH]1)Nc1ccc([N+](=O)[O-])cc1`, the growth is 10.7% (inactive) with SR leukemia; -17.5% (active) with RPMI-8226 leukemia; 14.4% (inactive) with OVCAR-8 ovarian; 63.3% (inactive) in the experiment on OVCAR-5 ovarian; 1.39% (active) with OVCAR-4 ovarian; 27% (inactive) with SK-OV-3 ovarian. Moreover, the growth in the experiment on IGROV1 ovarian is 37.7% (inactive); in the experiment on OVCAR-3 ovarian it was 18.5% (inactive); with HS 578T breast, 31.7% (inactive); in the experiment with NCI/ADR-RES ovarian it was 36.3% (inactive).
For `CCCNC(=O)Nc1ccc2cc3ccc(NC(=O)NCCC)cc3nc2c1`, the growth with SR leukemia is 37.2% (inactive); with RPMI-8226 leukemia, 76.1% (inactive); with OVCAR-8 ovarian, 74.5% (inactive); in the experiment on OVCAR-5 ovarian, 90.1% (inactive); in the experiment with OVCAR-4 ovarian, 65.2% (inactive); with SK-OV-3 ovarian, 95.1% (inactive). Moreover, the growth with IGROV1 ovarian was 34.4% (inactive); in the experiment with OVCAR-3 ovarian, 70.1% (inactive); with HS 578T breast, 48.4% (inactive); in the experiment with NCI/ADR-RES ovarian it was 96.9% (inactive).
Turning to `COCCOc1cc2ncnc(N3CCN(c4ncc(S(=O)(=O)N5CCCCC5)cn4)CC3)c2cc1OCCOC`, the growth was 72.9% (inactive) with SR leukemia; 90.2% (inactive) in the experiment on RPMI-8226 leukemia; 97% (inactive) in the experiment with OVCAR-8 ovarian; 114% (inactive) with OVCAR-5 ovarian; 105% (inactive) in the experiment on OVCAR-4 ovarian; 123% (inactive) in the experiment on SK-OV-3 ovarian. Also, the growth in the experiment with IGROV1 ovarian was 99.2% (inactive); in the experiment with OVCAR-3 ovarian it was 114% (inactive); in the experiment on HS 578T breast, 114% (inactive); in the experiment on NCI/ADR-RES ovarian it was 97.6% (inactive).
As to `N=C(N)c1ccc(-c2ccc(-c3ccc(Cl)cc3Cl)s2)cc1`, the growth with SR leukemia was 4.31% (active); with RPMI-8226 leukemia, -24.4% (active); in the experiment on OVCAR-8 ovarian, -21.3% (active); in the experiment on OVCAR-5 ovarian, 38.6% (inactive); in the experiment on OVCAR-4 ovarian, -16.2% (active); with SK-OV-3 ovarian it was 88% (inactive). For the same molecule, the growth in the experiment on IGROV1 ovarian is -37.5% (active); in the experiment with OVCAR-3 ovarian it was -16.4% (active); with HS 578T breast, 71.6% (inactive); with NCI/ADR-RES ovarian, 77.5% (inactive).
For the molecule `CC(C)(C)CC(C)(C)NC(=O)Nc1ncccc1OCc1ccccc1`, the growth in the experiment with SR leukemia is 89.4% (inactive); in the experiment with RPMI-8226 leukemia it was 84.9% (inactive); in the experiment with OVCAR-8 ovarian, 99.4% (inactive); in the experiment with OVCAR-5 ovarian it was 91.6% (inactive); with OVCAR-4 ovarian it was 84.3% (inactive); with SK-OV-3 ovarian, 104% (inactive). In addition, the growth is 93.9% (inactive) in the experiment on IGROV1 ovarian, 98.5% (inactive) with OVCAR-3 ovarian, 106% (inactive) in the experiment on HS 578T breast and 86.2% (inactive) in the experiment on NCI/ADR-RES ovarian.
As for `COc1ccc(C(=O)/C=C/c2c(C(F)(F)F)nc3ccccn23)cc1OC`, the growth in the experiment with SR leukemia was -9.91% (active); with RPMI-8226 leukemia, 6.41% (active); in the experiment on OVCAR-8 ovarian, 10.9% (inactive); in the experiment with OVCAR-5 ovarian it was 9.01% (active); with OVCAR-4 ovarian, 5.92% (active); in the experiment on SK-OV-3 ovarian, 17.3% (inactive). For the same molecule, the growth in the experiment on IGROV1 ovarian is 17.3% (inactive); with OVCAR-3 ovarian, -51.3% (active); with HS 578T breast, 4.59% (active); in the experiment with NCI/ADR-RES ovarian, -22.7% (active).
Turning to `CN(C)CCNC(=O)c1ccc(-c2nc3ccc4[nH]ncc4c3c3c2C2CCC3C2)cc1` (stereo not given), the growth in the experiment with SR leukemia was 1.91% (active); in the experiment with RPMI-8226 leukemia, -5.84% (active); with OVCAR-8 ovarian, 20.8% (inactive); in the experiment with OVCAR-5 ovarian, 96% (inactive); in the experiment on OVCAR-4 ovarian, 48.6% (inactive); with SK-OV-3 ovarian, 1.15% (active). In addition, the growth is 16.4% (inactive) with IGROV1 ovarian, 20.9% (inactive) with OVCAR-3 ovarian, 9.56% (active) with HS 578T breast and 77.7% (inactive) in the experiment on NCI/ADR-RES ovarian.
As for `COc1cc(-c2nccc3[nH]c(-c4ccc5cc[nH]c5c4)nc23)cc(OC)c1OC`, the growth in the experiment on SR leukemia is -4.95% (active); in the experiment on RPMI-8226 leukemia it was -43% (active); in the experiment on OVCAR-8 ovarian it was 12.4% (inactive); in the experiment on OVCAR-5 ovarian it was 41.5% (inactive); in the experiment on OVCAR-4 ovarian, 39.3% (inactive); in the experiment with SK-OV-3 ovarian, 1.3% (active). Besides, the growth in the experiment with IGROV1 ovarian was 29.5% (inactive); in the experiment with OVCAR-3 ovarian it was 2.2% (active); in the experiment on HS 578T breast it was 31.1% (inactive); with NCI/ADR-RES ovarian, 12.7% (inactive).
Take `C1CCC([PH+](C2CCCCC2)C2CCCCC2[PH+](C2CCCCC2)C2CCCCC2)CC1.[Au].[CH-]1CCCCC1C1CCCC[N-]1` (stereo not given): the growth with SR leukemia was -3.06% (active); in the experiment with RPMI-8226 leukemia, -15.6% (active); with OVCAR-8 ovarian, -6.1% (active); in the experiment on OVCAR-5 ovarian, -69.3% (active); with OVCAR-4 ovarian, -5.17% (active); in the experiment on SK-OV-3 ovarian, -65.8% (active). For the same molecule, the growth in the experiment on IGROV1 ovarian was -38.6% (active); in the experiment on OVCAR-3 ovarian it was -92.2% (active); in the experiment with HS 578T breast, -5.47% (active); with NCI/ADR-RES ovarian, 9.87% (active).
On to `CCOC(=O)C1=C(c2ccccc2)N=C2SC=C(c3ccc(Cl)cc3)N2C1c1ccc(Cl)cc1` (stereo not given), for which the growth in the experiment on SR leukemia is 75.7% (inactive); in the experiment on RPMI-8226 leukemia, 65.9% (inactive); in the experiment on OVCAR-8 ovarian, 78.6% (inactive); with OVCAR-5 ovarian it was 96.9% (inactive); in the experiment with OVCAR-4 ovarian it was 48.7% (inactive); in the experiment on SK-OV-3 ovarian, 86.5% (inactive). Further, the growth in the experiment with IGROV1 ovarian was 72.3% (inactive); with OVCAR-3 ovarian, 65.8% (inactive); in the experiment with HS 578T breast, 85.2% (inactive); in the experiment with NCI/ADR-RES ovarian, 92.3% (inactive).
